Structures are written as SMILES. Results filed as inconclusive are left out. The source holds several records for some structures; these can differ, active in one and inactive in another. Activity calls are given as the source filed them. Unless noted, calls follow the shape of the full dose curve.
% is scaled to controls: 0 for no effect and ±100 for the full control effect.

Sequence of Estrogen receptor beta (Homo sapiens) (Q92731 whole entry, looked up): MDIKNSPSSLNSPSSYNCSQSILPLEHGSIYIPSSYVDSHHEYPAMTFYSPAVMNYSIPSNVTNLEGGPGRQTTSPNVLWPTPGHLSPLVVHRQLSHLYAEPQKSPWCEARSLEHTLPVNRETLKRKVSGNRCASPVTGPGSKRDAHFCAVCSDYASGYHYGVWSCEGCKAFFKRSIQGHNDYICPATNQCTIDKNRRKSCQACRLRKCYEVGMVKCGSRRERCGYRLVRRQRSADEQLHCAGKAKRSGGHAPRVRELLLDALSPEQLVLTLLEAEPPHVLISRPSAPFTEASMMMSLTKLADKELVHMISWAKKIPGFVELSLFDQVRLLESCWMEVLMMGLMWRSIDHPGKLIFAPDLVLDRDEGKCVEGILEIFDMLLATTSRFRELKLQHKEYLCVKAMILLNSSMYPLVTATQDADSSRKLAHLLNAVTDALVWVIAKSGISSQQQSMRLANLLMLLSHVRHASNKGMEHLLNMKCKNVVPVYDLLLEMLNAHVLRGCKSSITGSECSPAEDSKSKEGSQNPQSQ

Test system in the first assay: not listed separately
Put plainly: qHTS assay to identify small molecule antagonists of the sonic hedgehog signaling (Shh) pathway (AID 1259369). Also: nearly all actives have a fitted effect of over 45% in size. Also: potency is read from the fitted curve at half-maximal effect. Particulars: NIH/3T3 Gli1-Luc reporter, Shh antagonist, luminescence 24 h; series mostly up to 92.4 µM; activity change, negative = inhibition: at the top concentration. A digest of the protocol: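 Inhibition of Shh signalling is measured as reduced Gli1-response-element firefly luciferase output in an NIH/3T3-derived stable reporter clone stimulated with conditioned medium for 24hr.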
In the case of `CN1C(=O)CC(C)(c2ccccc2)C1=O` (stereo not drawn), the “activity change, negative = inhibition” value is 15.2% [at 42.5 µM] (inactive).

Take `CC(=O)Nc1ccccc1C`: the “activity change, negative = inhibition” value was 16.1% (inactive).

For `CCCCC(CC)COC(=O)COc1ccc(Cl)cc1C` (stereo not drawn), the “activity change, negative = inhibition” value was 1.44% (inactive).

For the molecule `COc1ccc(CCC(=O)c2c(O)cc(O[C@@H]3O[C@H](CO)[C@@H](O)[C@H](O)[C@H]3O[C@@H]3O[C@@H](C)[C@H](O)[C@@H](O)[C@H]3O)cc2O)cc1O`, the “activity change, negative = inhibition” value is 9.06% (inactive).

For `Cc1cc(OI)c(C(C)C)cc1-c1cc(C(C)C)c(OI)cc1C`, the “activity change, negative = inhibition” value is 6.55% [at 42.5 µM] (inactive).

Consider `CCCOCCOCCO`, for which the “activity change, negative = inhibition” value was 0% (inactive).

In the case of `CC(=O)Nc1ccc(N)cc1`, the “activity change, negative = inhibition” value is 6.17% (inactive).

Turning to `CC1=C(C=O)C(C)(C)CCC1`, the “activity change, negative = inhibition” value is 3.59% (inactive).

For the molecule `C=CCCCCCCCCCCCCCCCC`, the activity change, negative = inhibition was 12.7% [at 8.39 µM] (inactive).

Turning to `[O]=[Bi]`, the Potency is 1.67 µM (active).

On to `CN1Cc2cc(C(=O)N3CCC(C4CCNCC4)CC3)ccc2N[C@@H](CC(=O)O)C1=O`, for which the “activity change, negative = inhibition” value is -21.5% [at 42.5 µM] (inactive).

Consider `Cc1ccccc1N1C(=O)c2cc(S(N)(=O)=O)c(Cl)cc2NC1C` (stereo not drawn), for which the “activity change, negative = inhibition” value was -19% [at 42.5 µM] (inactive).

Take `CC(CCO)CCc1ccccc1` (stereo not drawn): the “activity change, negative = inhibition” value is -2.65% (inactive).

As to `O=C(O)c1snc(Cl)c1Cl`, the “activity change, negative = inhibition” value is -20.7% (inactive).

In the case of `Cc1nc2ccccc2s1`, the “activity change, negative = inhibition” value is -1.69% (inactive).

Turning to `C=CC(=O)NCOCC(C)C`, the “activity change, negative = inhibition” value is 3.2% (inactive).

For the molecule `CCn1cc(C(=O)O)c(=O)c2cc(F)c(N3CCNCC3)nc21`, the “activity change, negative = inhibition” value is 12.9% [at 42.5 µM] (inactive).

For `NC(=O)Nc1ccc(Cl)cc1`, the “activity change, negative = inhibition” value was -7.64% (inactive).

For `Cc1ccnc2ccccc12`, the Potency is 48.4 µM (active).

As for `CN1CCN(c2c(F)cc3c(=O)c(C(=O)O)cn4c3c2OCN4C)CC1`, the activity change, negative = inhibition was 2.85% [at 19 µM] (inactive).

Regarding `NCC1CCCC(CN)C1` (stereo not drawn), the “activity change, negative = inhibition” value is 15.5% (inactive).

Turning to `CCC(=O)OC/C=C/c1ccccc1`, the Potency entry was “inactive”.

Consider `CCCCCCCCCOC(C)=O`, for which the “activity change, negative = inhibition” value is 16% (inactive).

With `O=C(CCCCCCCCC#CI)Oc1ccccc1`, the “activity change, negative = inhibition” value is 0.732% [at 42.5 µM] (inactive).

On to `CO[C@H]1O[C@H](CO)[C@@H](O)[C@H](O)[C@H]1O`, for which the “activity change, negative = inhibition” value was 4.51% (inactive).

`O=S1OCCO1`: the “activity change, negative = inhibition” value was 28.2% (inactive).

Consider `O=C(O)C(Cc1cc(I)c(O)c(I)c1)c1ccccc1` (stereo not drawn), for which the “activity change, negative = inhibition” value is 26.5% [at 42.5 µM] (inactive).

Turning to `CC(CCc1ccc2c(c1)OCO2)NN` (stereo not drawn), the “activity change, negative = inhibition” value was 2.96% [at 42.5 µM] (inactive).

Regarding `CC(=O)OCC(=O)[C@@]12OC(C)(C)O[C@@H]1C[C@H]1[C@@H]3C[C@H](F)C4=CC(=O)C=C[C@]4(C)[C@@]3(F)[C@@H](O)C[C@@]12C`, the “activity change, negative = inhibition” value is -1.99% [at 42.5 µM] (inactive).

Consider `CC1CC(O)CC(C)(C)C1` (stereo not drawn), for which the “activity change, negative = inhibition” value is 12.2% (inactive).

Take `CCCCCCOC(=O)C(C)C`: the “activity change, negative = inhibition” value is 6.21% (inactive).

Turning to `CCCC(=O)O[C@]1(C(=O)COC(=O)CC)CC[C@H]2[C@@H]3CCC4=CC(=O)CC[C@]4(C)[C@H]3[C@@H](O)C[C@@]21C`, the activity change, negative = inhibition was -24.8% [at 19 µM] (inactive).

Consider `CCOCCn1c(C2CCN(CCc3ccc(C(C)(C)C(=O)O)cc3)CC2)nc2ccccc21`, for which the “activity change, negative = inhibition” value was 4.01% [at 42.5 µM] (inactive).

`CCCCOC(=O)CCS`: the “activity change, negative = inhibition” value was -3.48% (inactive).

As for `CCCOC(=O)c1ccc(N)cc1`, the “activity change, negative = inhibition” value is 8.6% [at 42.5 µM] (inactive).

In the case of `CC1(C)C(=O)N(Br)C(=O)N1Cl`, the “activity change, negative = inhibition” value is -2.66% (inactive).

In the case of `Cc1cc(O)c(C(C)C)cc1Cl`, the Potency was 15.4 µM (active) and inactive.

Consider `CCOC(=O)/C=C/C(=O)O`, for which the “activity change, negative = inhibition” value is -25.4% (inactive).

With `O=C(O)c1cccc(O)c1`, the “activity change, negative = inhibition” value is 19.1% (inactive).

The next assay addresses Estrogen receptor beta (Homo sapiens) (UniProt Q92731). Put plainly: qHTS assay to identify small molecule agonists of the estrogen receptor beta (ER-beta) signaling pathway (AID 1259377; active = well fitted activation curve with a large enough effect in the signal ratio in the repeat runs, not every such curve was filed as active; the % refers to the signal ratio). Particulars: ER-beta-UAS-bla HEK293T, beta-lactamase FRET ratio, 16 h; series mostly up to 92.4 µM; activation: at the top concentration. A digest of the protocol:
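In HEK293T cells bearing a UAS-beta-lactamase reporter under ER-beta control, DMSO-delivered compounds were incubated for 16 hr at 37C. Activity was detected as fluorescence 2 hours after LiveBLAzer B/G FRET substrate addition.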
With `CN1C(=O)CC(C)(c2ccccc2)C1=O` (stereo not drawn), the “activation” value is -1.69% [at 42.5 µM] (inactive).

As for `CC(=O)Nc1ccccc1C`, the “activation” value is -0.285% (inactive).

With `CCCCC(CC)COC(=O)COc1ccc(Cl)cc1C` (stereo not drawn), the “activation” value was 2.09% (inactive).

Take `COc1ccc(CCC(=O)c2c(O)cc(O[C@@H]3O[C@H](CO)[C@@H](O)[C@H](O)[C@H]3O[C@@H]3O[C@@H](C)[C@H](O)[C@@H](O)[C@H]3O)cc2O)cc1O`: the “activation” value is 0.622% (inactive).

Turning to `Cc1cc(OI)c(C(C)C)cc1-c1cc(C(C)C)c(OI)cc1C`, the “activation” value was 0.323% [at 42.5 µM] (inactive).

As for `CCCOCCOCCO`, the “activation” value was 0.96% (inactive).

In the case of `CC(=O)Nc1ccc(N)cc1`, the “activation” value is 1.72% (inactive).

For `CC1=C(C=O)C(C)(C)CCC1`, the “activation” value is 3.94% (inactive).

As to `C=CCCCCCCCCCCCCCCCC`, the activation is -1.08% [at 8.39 µM] (inactive).

Turning to `[O]=[Bi]`, the activation is 4.87% [at 8.39 µM] (inactive).

As to `CN1Cc2cc(C(=O)N3CCC(C4CCNCC4)CC3)ccc2N[C@@H](CC(=O)O)C1=O`, the “activation” value was -0.0501% [at 42.5 µM] (inactive).

Take `Cc1ccccc1N1C(=O)c2cc(S(N)(=O)=O)c(Cl)cc2NC1C` (stereo not drawn): the “activation” value is -0.076% [at 42.5 µM] (inactive).

With `CC(CCO)CCc1ccccc1` (stereo not drawn), the “activation” value was 6.6% (inactive).

In the case of `O=C(O)c1snc(Cl)c1Cl`, the “activation” value was -0.216% (inactive).

In the case of `Cc1nc2ccccc2s1`, the “activation” value was 4.16% (inactive).

`C=CC(=O)NCOCC(C)C`: the “activation” value is -0.565% (inactive).

In the case of `CCn1cc(C(=O)O)c(=O)c2cc(F)c(N3CCNCC3)nc21`, the “activation” value was 2.38% [at 42.5 µM] (inactive).

Consider `NC(=O)Nc1ccc(Cl)cc1`, for which the “activation” value is -1.44% (inactive).

With `Cc1ccnc2ccccc12`, the “activation” value was -0.774% (inactive).

For `CN1CCN(c2c(F)cc3c(=O)c(C(=O)O)cn4c3c2OCN4C)CC1`, the activation is -0.625% [at 19 µM] (inactive).

Turning to `NCC1CCCC(CN)C1` (stereo not drawn), the “activation” value is 0.304% (inactive).

On to `CCC(=O)OC/C=C/c1ccccc1`, for which the Potency result is “inactive”.

On to `CCCCCCCCCOC(C)=O`, for which the “activation” value was 0.314% (inactive).

For the molecule `O=C(CCCCCCCCC#CI)Oc1ccccc1`, the “activation” value was -4.24% [at 42.5 µM] (inactive).

As for `CO[C@H]1O[C@H](CO)[C@@H](O)[C@H](O)[C@H]1O`, the “activation” value is 2.15% (inactive).

Take `O=S1OCCO1`: the “activation” value was 5.79% (inactive).

As to `O=C(O)C(Cc1cc(I)c(O)c(I)c1)c1ccccc1` (stereo not drawn), the “activation” value is -3.25% [at 42.5 µM] (inactive).

Turning to `CC(CCc1ccc2c(c1)OCO2)NN` (stereo not drawn), the “activation” value is -0.634% [at 42.5 µM] (inactive).

Turning to `CC(=O)OCC(=O)[C@@]12OC(C)(C)O[C@@H]1C[C@H]1[C@@H]3C[C@H](F)C4=CC(=O)C=C[C@]4(C)[C@@]3(F)[C@@H](O)C[C@@]12C`, the “activation” value is 3.37% [at 42.5 µM] (inactive).

With `CC1CC(O)CC(C)(C)C1` (stereo not drawn), the “activation” value was -0.0896% (inactive).

Turning to `CCCCCCOC(=O)C(C)C`, the “activation” value was -1.11% (inactive).

Take `CCCC(=O)O[C@]1(C(=O)COC(=O)CC)CC[C@H]2[C@@H]3CCC4=CC(=O)CC[C@]4(C)[C@H]3[C@@H](O)C[C@@]21C`: the activation was 6.24% [at 19 µM] (inactive).

With `CCOCCn1c(C2CCN(CCc3ccc(C(C)(C)C(=O)O)cc3)CC2)nc2ccccc21`, the “activation” value is 1.85% [at 42.5 µM] (inactive).

For the molecule `CCCCOC(=O)CCS`, the “activation” value was 4.66% (inactive).

As to `CCCOC(=O)c1ccc(N)cc1`, the “activation” value was 4.88% [at 42.5 µM] (inactive).

In the case of `CC1(C)C(=O)N(Br)C(=O)N1Cl`, the “activation” value was 0.17% (inactive).

`Cc1cc(O)c(C(C)C)cc1Cl`: the Potency entry is “inactive”.

For `CCOC(=O)/C=C/C(=O)O`, the “activation” value is 2.49% (inactive).

For the molecule `O=C(O)c1cccc(O)c1`, the “activation” value is -3.64% (inactive).

For the origin of these results see PubChem BioAssay (Tox21).
